# Experimental data reported in PubChem BioAssay (NCATS).
# Where “and” joins values, the source holds several entries; their conditions need not be identical. Equal values may be shown once. Results filed as inconclusive are left out. A call without a number means that no potency is given here. Where a structure was tested more than once in an assay, its records may differ in their call. A number with no mark means an inactive call. Calls of active or inactive are those of the source. Calls come from the whole dose curve; as a rule, active = well fitted curve in the direction sought with a large enough effect; inconclusive = small, poorly fitted or top-dose-only effect, or another doubt; inactive = no such curve, though single readings can be large; an effect the other way counts as inactive or inconclusive.
# Columns and labels:
# [1] = Drug repurposing screens with cells derived from glioblastoma tumor samples (AID 1345199); conditions: GBM patient neurospheres viability, ATP luminescence, 48 h; note: nearly all actives have a fitted effect of over 40% in size; note: potency is the fitted concentration of half-maximal effect
# How it was run: (§1)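 Four patient lines of CD133+ GBM neurospheres were screened at several concentrations; hits were retested in those lines plus three slower-growing GBM lines, using 48-hour treatment and ATP-based viability.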
# [2] = system: CAOV3; assay: Primary qHTS to identify gynecologic anti-cancer compounds using libraries of approved drugs and bioactive compounds (AID 1345084); conditions: Gynecologic cancer cell panel viability, ATPlite luminescence, 48 h; series mostly up to 57.5 µM; note: nearly all actives have a fitted effect of over 55% in size; note: potency is the fitted concentration of half-maximal effect
# How it was run: (§2)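 48 h compound exposure at 37 C, 5% CO2; five-point qHTS. ATPlite luminescence readout of cell ATP.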
# [3] = system: HeLa; assay: as above; conditions: Gynecologic cancer cell panel viability, ATPlite luminescence, 48 h; series mostly up to 57.5 µM
# How it was run: as §2
# [4] = system: Hek293T; assay: as above; conditions: Gynecologic cancer cell panel viability, ATPlite luminescence, 48 h, control line for the selectivity index; series mostly up to 57.5 µM
# How it was run: as §2
# [5] = system: JEG-3; assay: as above; conditions: Gynecologic cancer cell panel viability, ATPlite luminescence, 48 h; series mostly up to 57.5 µM
# How it was run: as §2
# [6] = system: SKOV3; assay: as above; conditions: Gynecologic cancer cell panel viability, ATPlite luminescence, 48 h; series mostly up to 57.5 µM
# How it was run: as §2
# [7] = system: Tov-21-G; assay: as above; conditions: Gynecologic cancer cell panel viability, ATPlite luminescence, 48 h; series mostly up to 57.5 µM
# How it was run: as §2
# [8] = system: Tov112D; assay: as above; conditions: Gynecologic cancer cell panel viability, ATPlite luminescence, 48 h; series mostly up to 57.5 µM
# How it was run: as §2
# [9] = system: astro; assay: Drug repurposing screens with cells derived from glioblastoma tumor samples (AID 1345199); conditions: viability, ATP luminescence, 48 h; series mostly up to 45.9 µM; note: nearly all actives have a fitted effect of over 40% in size; note: potency is the fitted concentration of half-maximal effect
# How it was run: as §1
# [10] = system: MKL-2; assay: qHTS assay to identify novel small-molecules to repurpose for Merkel cell carcinoma treatment (AID 1296009); conditions: MCC and control cell lines, CellTiter-Glo viability, 72 h; series mostly up to 46 µM; note: nearly all actives have a fitted effect of over 60% in size; note: potency is the fitted concentration of half-maximal effect
# How it was run: (§3)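 Cells were treated for 72 hr at 37 degree celsius with compounds in 8- or 11-point dose response. Viability was read by CellTiter-Glo luminescence, normalized to no-cell (cytotoxicity) and DMSO controls.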
# [11] = system: UISO; assay: as above; conditions: MCC and control cell lines, CellTiter-Glo viability, 72 h; series mostly up to 46 µM
# How it was run: as §3
# [12] = system: CASKI; assay: Primary qHTS to identify gynecologic anti-cancer compounds using libraries of approved drugs and bioactive compounds (AID 1345084); conditions: Gynecologic cancer cell panel viability, ATPlite luminescence, 48 h; series mostly up to 57.5 µM; note: nearly all actives have a fitted effect of over 55% in size; note: potency is the fitted concentration of half-maximal effect
# How it was run: as §2
# [13] = system: Es-2; assay: as above; conditions: Gynecologic cancer cell panel viability, ATPlite luminescence, 48 h; series mostly up to 57.5 µM
# How it was run: as §2
# [14] = system: PA-1; assay: as above; conditions: Gynecologic cancer cell panel viability, ATPlite luminescence, 48 h; series mostly up to 57.5 µM
# How it was run: as §2
# [15] = system: OV90; assay: as above; conditions: Gynecologic cancer cell panel viability, ATPlite luminescence, 48 h; series mostly up to 57.5 µM
# How it was run: as §2
# [16] = qHTS assay to identify inhibitors of the type 1 interferon - major histocompatibility complex class I in skeletal muscle: Counter screen cell viability and HiBit confirmation (AID 1347412); conditions: iHSKM muscle cells + IFN-b, HiBiT or CellTiter-Glo, 24 h; Viability; at 45.9 µM (top of the series); note: nearly all actives have a fitted effect of over 60% in size
# How it was run: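 Luminescence read-out: Nano-Glo HiBiT lytic signal from C-terminally HiBiT-tagged HLA-B in CRISPR-edited human myoblasts, plus CellTiter Glo ATP as viability counter screen. IFN-beta 4.0 ng/ml; 24 hrs treatment at 37 C, 5% CO2.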
# [17] = system: MKL-1; assay: qHTS assay to identify novel small-molecules to repurpose for Merkel cell carcinoma treatment (AID 1296009); conditions: MCC and control cell lines, CellTiter-Glo viability, 72 h; series mostly up to 46 µM; note: nearly all actives have a fitted effect of over 60% in size; note: potency is the fitted concentration of half-maximal effect
# How it was run: as §3
# [18] = system: WaGa; assay: as above; conditions: MCC and control cell lines, CellTiter-Glo viability, 72 h; series mostly up to 46 µM
# How it was run: as §3
# [19] = system: C33A; assay: Primary qHTS to identify gynecologic anti-cancer compounds using libraries of approved drugs and bioactive compounds (AID 1345084); conditions: Gynecologic cancer cell panel viability, ATPlite luminescence, 48 h; series mostly up to 57.5 µM; note: nearly all actives have a fitted effect of over 55% in size; note: potency is the fitted concentration of half-maximal effect
# How it was run: as §2
# [20] = at 46.1 µM (top of the series), tumour line C
# [21] = at 21.2 µM (top of the series), tumour line B
# [22] = at 21.3 µM (top of the series), tumour line A
# [23] = at 45.9 µM (top of the series), tumour line B
# [24] = at 20 µM (top of the series), tumour line C
# [25] = at 21.2 µM (top of the series), tumour line D
smiles,measurement,setting,value
N[C@@H](Cc1ccc(O)c(O)c1)C(=O)O,"activity, negative = cell killing",[1]; [20],28.9%
same,Potency,[1]; tumour line A,12.6 µM (active)
NC(N)=NC(N)=NCCc1ccccc1,Potency,[2],inactive
same,Potency,[3],inactive
same,Potency,[4],inactive
same,Potency,[5],inactive
same,Potency,[6],14.1 µM (active)
same,Potency,[7],inactive
same,Potency,[8],inactive
same,"activity, negative = cell killing",[1]; [21],-24.6%
same,"activity, negative = cell killing",[1]; [22],-28.1%
same,"activity, negative = cell killing",[1]; [23],-14.4%
same,Potency,[1]; tumour line D,25.1 µM (active)
same,Potency,[9],inactive
OCc1ccc(-c2nn(Cc3ccccc3)c3ccccc23)o1,Potency,[10],18.7 µM (active)
same,Potency,[11],11.8 µM (active)
N=C(N)c1ccc(OCCCCCOc2ccc(C(=N)N)cc2)cc1,Potency,[2],inactive
same,Potency,[12],inactive
same,Potency,[13],inactive
same,Potency,[3],inactive
same,Potency,[5],inactive
same,Potency,[14],5.01 µM (active)
same,Potency,[7],inactive
same,Potency,[8],inactive
COC(=O)Nc1nc2ccc(C(=O)c3ccccc3)cc2[nH]1,Potency,[11],4.18 µM (active)
same,Potency,[2],inactive
same,Potency,[13],2.82 µM (active)
same,Potency,[15],8.91 µM (active)
same,Potency,[14],1.41 µM (active)
same,Potency,[8],1.58 µM (active)
same,"activity, negative = cell killing",[1]; [24],-22.4%
same,Potency,[1]; tumour line A,0.158 µM (active)
same,"activity change, negative = inhibition",[16],-33.9%
CCCCS(=N)(=O)CCC(N)C(=O)O (configuration not stated),Potency,[17],inactive
same,Potency,[11],inactive
same,Potency,[18],inactive
COc1cc2ncnc(Nc3cccc(Cl)c3)c2cc1OC,Potency,[17],inactive
same,Potency,[10],inactive
same,Potency,[19],inactive
same,Potency,[12],inactive
same,Potency,[13],inactive
same,Potency,[3],inactive
same,Potency,[4],inactive
same,Potency,[5],inactive
same,Potency,[15],inactive
same,Potency,[14],inactive
same,Potency,[7],inactive
same,Potency,[8],inactive
same,"activity change, negative = inhibition",[16],-9.03%
CCCCOc1ccc(CC(=O)NO)cc1,Potency,[11],16.8 µM (active)
same,Potency,[2],inactive
same,Potency,[12],inactive
same,Potency,[3],inactive
same,Potency,[4],inactive
same,Potency,[15],inactive
same,"activity, negative = cell killing",[1]; [24],38.6%
same,"activity, negative = cell killing",[1]; [21],-16.2%
same,"activity, negative = cell killing",[1]; [25],-14.5%
same,Potency,[1]; tumour line A,11.2 µM (active)
Cc1c(-c2ccc(O)cc2)n(Cc2ccc(OCCN3CCCCCC3)cc2)c2ccc(O)cc12,Potency,[4],inactive
same,Potency,[5],inactive
same,Potency,[7],inactive
Nc1nc(F)nc2c1ncn2[C@@H]1O[C@H](CO)[C@@H](O)[C@@H]1O,Potency,[17],16.8 µM (active)
same,Potency,[11],13.3 µM (active) and 935 nM (active)
same,Potency,[18],10.6 µM (active) and 935 nM (active)
same,Potency,[2],inactive
same,Potency,[12],inactive
same,Potency,[3],inactive
same,Potency,[4],inactive
same,Potency,[5],inactive
same,Potency,[15],inactive
same,Potency,[14],inactive
same,Potency,[6],inactive
same,Potency,[8],17.8 µM (active)
same,"activity, negative = cell killing",[1]; [23],-27.2%
same,"activity, negative = cell killing",[1]; [20],-19% and -29.8%
same,Potency,[1]; tumour line A,10 µM (active)
same,Potency,[1]; tumour line D,20 µM (active)
CNC(=O)c1cc(Oc2ccc(NC(=O)Nc3ccc(Cl)c(C(F)(F)F)c3)cc2)ccn1,Potency,[18],23.7 µM (active)
same,Potency,[2],inactive
same,Potency,[12],inactive
same,Potency,[13],inactive
same,Potency,[5],inactive
same,Potency,[15],inactive
same,Potency,[14],inactive
same,Potency,[7],inactive
same,Potency,[8],inactive
same,Potency,[9],11.2 µM (active)
same,"activity change, negative = inhibition",[16],-24%
Nc1[nH]c(=O)ncc1F,Potency,[19],inactive
same,Potency,[2],inactive
same,Potency,[12],inactive
same,Potency,[13],inactive
same,Potency,[3],inactive
same,Potency,[4],inactive
same,Potency,[5],inactive
same,Potency,[15],inactive
same,Potency,[14],inactive
same,Potency,[6],inactive
same,Potency,[7],inactive
same,Potency,[8],inactive
same,"activity, negative = cell killing",[1]; [24],6.56%
same,"activity, negative = cell killing",[1]; [21],-3.24%
same,"activity, negative = cell killing",[1]; [25],-9.05%
same,"activity, negative = cell killing",[1]; [22],-15%
same,Potency,[9],inactive
CNCC[C@H](Oc1cccc2ccccc12)c1cccs1,Potency,[10],16.8 µM (active) and 18.7 µM (active)
same,Potency,[11],16.6 µM (active)
same,Potency,[18],inactive
same,Potency,[5],inactive
same,Potency,[15],28.2 µM (active)
same,Potency,[14],inactive
same,Potency,[6],20 µM (active)
same,Potency,[7],inactive
same,Potency,[8],inactive
same,"activity, negative = cell killing",[1]; [20],-0.487%
same,Potency,[1]; tumour line A,3.55 µM (active)
same,Potency,[1]; tumour line B,28.2 µM (active)
same,Potency,[1]; tumour line D,17.8 µM (active)
same,Potency,[9],28.2 µM (active)
Cc1ncc([N+](=O)[O-])n1CCO,Potency,[19],inactive
same,Potency,[2],inactive
same,Potency,[12],inactive
same,Potency,[13],inactive
same,Potency,[3],inactive
same,Potency,[4],inactive
same,Potency,[5],inactive
same,Potency,[15],inactive
same,Potency,[14],inactive
same,Potency,[6],inactive
same,Potency,[7],inactive
same,Potency,[8],inactive
same,"activity, negative = cell killing",[1]; [23],-7.77%
same,"activity, negative = cell killing","[1]; at 45.9 µM (top of the series), tumour line D",10.9%
same,"activity, negative = cell killing","[1]; at 46 µM (top of the series), tumour line A",-19.2%
same,"activity, negative = cell killing",[1]; [20],12.6%
same,Potency,[9],inactive
